PI5P4Ka inh: qHTS for Inhibitors of phosphatidylinositol 5-phosphate 4-kinase (PI5P4K). Phosphatidylinositol 5-phosphate 4-kinase type-2 alpha (Homo sapiens), P48426. PI5P4Kalpha enzyme, ADP-Glo luminescence, 60 min; stronger effect = lower value. max response, %. hit rate 1.2% among 330,000. AID 652105, 2013; active = max response of -50% or lower; inconclusive = between -30% and -50%; inactive = -30% or higher; note: value at the top dose of about 77 µM
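Quantitative HTS of the MLSMR library against PI5P4Kalpha with substrate. ATP added last at 5 microM final; room temperature, 60 minutes. Remaining ATP depleted, ADP converted and read as luminescence.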
JMJD2A Tudor: qHTS Assay for Inhibitors of JMJD2A-Tudor Domain. Lysine-specific demethylase 4A (Homo sapiens), O75164. AlphaScreen JMJD2A-Tudor / H3K4me3 peptide binding. Potency, µM (top dose mostly 114 µM), hits mostly inhibitors. hit rate 4.4% among 390,000. AID 504339, 2011; note: nearly all actives have a fitted effect of over 50% in size
G9a inh: qHTS Assay for Inhibitors of Histone Lysine Methyltransferase G9a; Histone-lysine N-methyltransferase EHMT2 (Homo sapiens), Q96KQ7; G9a H3K9 monomethylation, AlphaScreen, 2 h; Potency, µM (titrated, usually from 102 µM), hits mostly inhibitors; hit rate 8.8% among 350,000; note: nearly all actives have a fitted effect of over 75% in size
Target sequence (Q96KQ7 913-1193 limits assumed): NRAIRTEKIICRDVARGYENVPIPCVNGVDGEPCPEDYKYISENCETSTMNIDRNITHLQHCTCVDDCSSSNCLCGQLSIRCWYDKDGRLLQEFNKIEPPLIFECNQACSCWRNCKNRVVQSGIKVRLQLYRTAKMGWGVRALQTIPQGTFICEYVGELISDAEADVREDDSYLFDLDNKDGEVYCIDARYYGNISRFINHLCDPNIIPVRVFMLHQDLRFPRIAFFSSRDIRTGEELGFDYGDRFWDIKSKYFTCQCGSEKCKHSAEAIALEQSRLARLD
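AlphaScreen detection with an anti-monomethyl H3K9 antibody quantified product after a 2 h room-temperature reaction containing 500 nM biotinylated H3K9 peptide, 20 µM SAM and 20 nM enzyme, which had been preincubated 15 min with compound.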
HP1b chromo inh: HTS for Inhibitors of HP1-beta Chromodomain Interactions with Methylated Histone Tails; Chromobox protein homolog 1 (Homo sapiens), P83916; AlphaScreen HP1-beta / biotin-H3K9me3 peptide binding; Potency, µM (highest dose often 114 µM), most hits filed as inhibitors; hit rate 0.56% among 390,000; AID 540317, 2011; note: nearly all actives have a fitted effect of over 70% in size
Target sequence (P83916 whole entry, looked up): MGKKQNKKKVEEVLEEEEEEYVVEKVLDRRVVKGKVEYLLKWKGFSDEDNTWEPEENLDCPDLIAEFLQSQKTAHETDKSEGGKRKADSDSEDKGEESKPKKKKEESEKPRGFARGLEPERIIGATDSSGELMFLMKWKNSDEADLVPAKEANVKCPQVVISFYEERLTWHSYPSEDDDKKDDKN
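Compound inhibition of the preformed complex between 50 nM HP1-beta and 50 nM biotinylated H3K9me3 peptide was read by AlphaScreen. Buffer was PBS pH 7.4 with 0.01% Tween-20. Incubations ran 30 min at room temperature, with 10 ug/mL donor/acceptor beads.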
L3MBTL1 block: qHTS Assay for the Inhibitors of L3MBTL1. Lethal(3)malignant brain tumor-like protein 1 (Homo sapiens), Q9Y468. AID 485360, 2010. AlphaScreen L3MBTL1–H3K9me1 peptide binding. Potency, µM (series often up to 57.1 µM), most hits filed as inhibitors. hit rate 0.66% among 230,000; note: nearly all actives have a fitted effect of over 60% in size
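AlphaScreen proximity signal between nickel-chelate acceptor and streptavidin donor beads (final 10 ug/mL) reports binding of 50 nM L3MBTL1 to 75 nM biotin-H3 K9me1 peptide; complex incubated with compounds 30 min at room temperature; cefsulodin titration as control.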
BAZ2B block: qHTS Assay for Inhibitors of BAZ2B; Bromodomain adjacent to zinc finger domain protein 2B (Homo sapiens), Q9UIF8; AlphaScreen BAZ2B-H3K14Ac peptide displacement; Potency, µM (titrated, usually from 114 µM), actives largely listed as inhibitors; hit rate 4.4% among 360,000; note: nearly all actives have a fitted effect of over 60% in size
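BAZ2B 50 nM plus b-H3(5-23)K14Ac 50 nM, PBS pH 7.4/0.01% Tween-20, 30 min RT; compound added (max 110 uM), 30 min RT; streptavidin donor/Ni-chelate acceptor beads 10 ug/mL final, 20 min dark; AlphaScreen read.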
Each line names hits and unclear results; the compound was inactive in the other large screens. The list is not random: actives were taken first. Their share in the collection is about 11%. Unless noted, calls come from the whole dose curve; as a rule, active = well fitted inhibition curve with a large enough effect; inconclusive = small, poorly fitted or top-dose-only effect; inactive = no such curve, though single readings can be large or run the other way.

Cc1nc2ccc(S(=O)(=O)NC(C(=O)N3CCN(c4cccc(Cl)c4)CC3)C(C)C)cc2s1 (configuration not stated)	none (no result: PI5P4Ka inh, L3MBTL1 block)
CCOC(=O)c1c(NC(=O)CSc2nc3ccc(OC)cc3[nH]2)sc2c1CC(C)(C)NC2(C)C	JMJD2A Tudor inconclusive, G9a inh 50µM
CCN(CCCCOC(=O)c1ccc(OC)c(OC)c1)[C@@H](C)Cc1ccc(OC)cc1	none (no result: PI5P4Ka inh, JMJD2A Tudor, HP1b chromo inh, L3MBTL1 block, BAZ2B block)
COc1ccccc1C(=O)Nc1c(C(=O)Nc2ccccc2F)oc2ccccc12	BAZ2B block inconclusive (no result: PI5P4Ka inh, L3MBTL1 block)
CC(C)c1ccccc1-n1c(-c2cccnc2)n[nH]c1=S	JMJD2A Tudor 10µM
COc1ccccc1C(=O)Nc1ccc(N2CCN(Cc3ccccc3)CC2)cc1	JMJD2A Tudor inconclusive, G9a inh inconclusive, HP1b chromo inh inconclusive, BAZ2B block 44.7µM
CC1CCCC(C)N1/N=C/c1cccc(Br)c1 (configuration not stated)	BAZ2B block inconclusive (no result: L3MBTL1 block)
COc1ccc(-c2ccc(F)cc2)cc1C1C2C=CCC(C)C2C(=O)N1Cc1ccccc1 (configuration not stated)	none (no result: PI5P4Ka inh, G9a inh, L3MBTL1 block, BAZ2B block)
CN(C(=O)CSc1nnc(-c2ccc(F)cc2)c2ccccc12)C1CCS(=O)(=O)C1 (configuration not stated)	PI5P4Ka inh inconclusive, G9a inh 22µM, BAZ2B block inconclusive
COc1ccc(OC)c(C2C(C(=O)c3ccc(C)o3)=C(O)C(=O)N2c2cc(C)on2)c1 (configuration not stated)	JMJD2A Tudor inconclusive, G9a inh 50µM (no result: L3MBTL1 block)
Cc1ccc(-n2ncc3c(N4CCN(c5ccc(F)cc5)CC4)ncnc32)cc1	none (no result: PI5P4Ka inh, L3MBTL1 block)
FC(F)(F)c1ccc(-c2noc(-c3ccccc3)c2I)cc1	none (no result: PI5P4Ka inh, JMJD2A Tudor, HP1b chromo inh, L3MBTL1 block, BAZ2B block)
Fc1ccc(N=C2NN=C(c3cc(F)ccc3F)CS2)cc1	BAZ2B block inconclusive
CN=c1scc(-c2ccccc2F)n1/N=C/c1ccc[nH]1	JMJD2A Tudor 50µM, G9a inh 18µM, HP1b chromo inh 40µM, BAZ2B block 32µM (no result: L3MBTL1 block)
CCC(=O)Nc1nc(N)n(-c2ccccc2)n1	BAZ2B block inconclusive (no result: L3MBTL1 block)
Cc1cc(C)cc(-n2nnc(-c3nc(-c4ccc5c(c4)OCO5)no3)c2C)c1	none (no result: PI5P4Ka inh, L3MBTL1 block)
COc1ccc(C)cc1-n1[nH]nnc1=S	JMJD2A Tudor 25µM, G9a inh 6.3µM
Cn1c(SSc2ccc(-c3cccnc3)n2C)ccc1-c1cccnc1	JMJD2A Tudor 50.1µM, HP1b chromo inh inconclusive (no result: G9a inh, L3MBTL1 block, BAZ2B block)
Cc1cc(C)n(-c2nc(C)c(C)c(=O)n2CC(=O)Nc2ccc([N+](=O)[O-])cc2)n1	G9a inh inconclusive (no result: PI5P4Ka inh, L3MBTL1 block)
Cc1cc(C)cc(NC(=O)Cn2nnc(C(=O)Nc3cc(C)cc(C)c3)c2N)c1	none (no result: PI5P4Ka inh, L3MBTL1 block, BAZ2B block)
CC(C)(CNC(=S)NCCc1ccccc1)CNC(=S)NCCc1ccccc1	JMJD2A Tudor inconclusive, G9a inh 10µM, BAZ2B block inconclusive
CCOc1ccc(-c2cc(NC(=O)c3ccccc3)c(C(=O)OC)s2)cc1	none (no result: PI5P4Ka inh, L3MBTL1 block)
Cc1cccc(Cn2c(C)c(C)c3cc(C(=O)NCCN4CCOCC4)ccc32)c1	JMJD2A Tudor 50µM, G9a inh 40µM, BAZ2B block 56µM (no result: L3MBTL1 block)
CCC1=NN2C(=N)/C(=C\c3ccc(OCCOc4ccccc4)c(OC)c3)C(=O)N=C2S1	none (no result: PI5P4Ka inh, JMJD2A Tudor, HP1b chromo inh)
O=C(Nc1cc(-c2ccc(F)c(F)c2)no1)c1ccccc1F	none (no result: PI5P4Ka inh, L3MBTL1 block)
O=[N+]([O-])c1ccc(/C=N/NC2=NS(=O)(=O)c3ccccc32)cc1	none
Cc1ccc(C(=O)C2=C(O)C(=O)N(Cc3ccccc3)C2c2cccnc2)o1 (configuration not stated)	JMJD2A Tudor 50µM, G9a inh 50µM (no result: PI5P4Ka inh)
C/C(Cn1nnc([N+](=O)[O-])n1)=N\NC(=O)c1ccccc1O	JMJD2A Tudor 45µM
COc1ccc(CNCC(O)COc2ccc(C(C)(C)c3ccccc3)cc2)cc1 (configuration not stated)	JMJD2A Tudor 10µM, HP1b chromo inh inconclusive, BAZ2B block 40µM (no result: L3MBTL1 block)
COc1ccc(N2CCN(C(=O)CCNS(=O)(=O)c3ccc4c(c3)CCN4C(=O)C3CC3)CC2)cc1	G9a inh inconclusive (no result: PI5P4Ka inh, L3MBTL1 block)
Oc1ccc2ccccc2c1C=Nc1ccccc1Br	JMJD2A Tudor inconclusive, HP1b chromo inh inconclusive, BAZ2B block inconclusive (no result: G9a inh)
Cc1[nH]c2ccccc2c1SCC(=O)O	G9a inh inconclusive
COc1ccccc1NC(=O)c1cc(=O)c2ccc(C)c(C)c2o1	none (no result: PI5P4Ka inh, L3MBTL1 block)

Assay outcomes: PubChem, National Center for Advancing Translational Sciences (NCATS)
